Reference: PubChem BioAssay AID430 (Sanford-Burnham Center for Chemical Genomics, 2006)
The campaign covered roughly 63,000 compounds. About 1,100 (1.7%) were called active. Only a selection was taken, and actives are over-represented in it overall. Entries with a potency or affinity are not part of this list. Unmarked numbers belong to inactive results. No stated cut-off is given here; in the data, active means cytotoxicity above about 50%; inactive means the rest.

Experiment: cytotoxicity in HPDE-C7 cells, cell-based, fluorescence, HTS (AID 430);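 further: cells exposed to compound for 48 hours before viability readout; 0% = vehicle and 100% = reference cytotoxic drug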
Conditions: HPDE-C7 pancreatic duct cells viability, at 10 µM, hits give high values

SMILES	cytotoxicity
O=C(Nc1ccccc1Cl)c1c(F)c(F)c(F)c(F)c1F	-8.2%
COc1ccc(C2=NOC(C(=O)NCC(C)C)C2)cc1 (centres undefined)	-14.9%
O=C1CC(O)(C(F)(F)F)Oc2c1ccc1ccccc21 (centres undefined)	82.3% (active)
COc1cccc(C(=O)Nc2cccc(-c3nnc(-c4ccccc4)o3)c2)c1	3.9%
COc1ccc(CNc2oc(-c3ccccc3)nc2C#N)cc1	5.7%
CSc1cccc(-n2cc(-c3ccc4c(c3)OCO4)[nH]c2=O)c1	52.8% (active)
Cc1nnc(SCCn2c(N3CCN(C)CC3)nc3c2c(=O)[nH]c(=O)n3C)s1	-9.1%
Cc1cnc(NC(=O)c2c(O)c3cccc4c3n(c2=O)CCC4)s1	52.2% (active)
Nc1nonc1C(=O)NCCNC(=O)c1ccccc1F	-4.8%
Cn1c(=Nc2ccc(N3CCOCC3)cc2)ccc2ccccc21	0.9%
CC(=O)OCC1OC(n2ccc(=O)[nH]c2=O)C(O)C1O (centres undefined)	-11.3%
COc1ccc(-c2oc3ncn4nc(Cc5ccccc5)nc4c3c2-c2ccc(OC)cc2)cc1	62.3% (active)
COc1ccc(C2CC(C(F)(F)F)n3nc(C(=O)Nc4ccc5c(c4)OCO5)cc3N2)cc1 (centres undefined)	-7%
Cc1ccc(-n2c(Cn3cnc4ccccc43)nnc2SCC(=O)O)cc1	-16.2%
Cc1ccc(S(=O)(=O)Nc2ccc(S(=O)(=O)N3CCCC3)cc2)cc1	8.3%
COCCN(CCOC)S(=O)(=O)c1ccc(C(=O)Nc2nnc(C)o2)cc1	-6.2%
CCOC(=O)CSC1=C(C#N)C(c2ccc(F)cc2)C(C(C)=O)=C(C)N1 (centres undefined)	0.3%
CCOc1ccccc1C1CC(=O)NC2=C1C(=O)CCC2 (centres undefined)	30.3%
CCn1ncc(C2=NOC(C(=O)NCc3ccc(Cl)cc3)C2)c1C (centres undefined)	65.1% (active)
O=C(Cc1cccs1)NCc1ccco1	5.7%
CCOc1cccc(C(=O)Nc2nnc(-c3ccco3)s2)c1	2.3%
CCC(C)NC(=O)NC1C(NC(=O)NC(C)CC)N(C)C(=O)N1C (centres undefined)	-7.6%

SMILES	cytotoxicity
Cc1ccc(-c2csc3nc(C)n(-n4c(C)ccc4C)c(=O)c23)o1	10.1%
COc1ccccc1-c1nnc(NC(=O)c2ccc(S(=O)(=O)N(C)C)cc2)o1	-2.7%
CS(=O)(=O)Nc1ccccc1C(=O)Nc1cccc(Cl)c1	5.3%
CC(C)(C)C1CCc2nc(NC(=O)Cc3cn4ccsc4n3)sc2C1 (centres undefined)	57.3% (active)
Cc1noc(C)c1S(=O)(=O)NC1CCN(Cc2ccccc2)CC1	1.4%
CCOC(=O)C1=C(CSc2nc3c(cc2C#N)CN(C)CC3)OC(N)=C(C#N)C1c1ccccc1 (centres undefined)	3.4%
COc1ccccc1NC(=O)CN(c1ccc(C)cc1)S(=O)(=O)c1c(C)n[nH]c1C	4.4%
O=C(Nc1nnc(-c2ccccc2Cl)o1)c1ccco1	6.6%
Cc1cccc(-c2nc(CS(=O)CC(=O)NCCCSC3CCCCC3)c(C)o2)c1 (centres undefined)	56.1% (active)
COc1ccc(N2C(=O)CSC23C(=O)Nc2ccccc23)cc1OC (centres undefined)	-18.4%
O=C(COC(=O)C1c2ccccc2Oc2ccccc21)NC1CCS(=O)(=O)C1 (centres undefined)	-3.2%
COC(=O)c1ccc(Oc2c(C)oc3c(CN4CCN(C)CC4)c(O)ccc3c2=O)cc1	-9.6%
CC(C)Cn1c(CN2CCN(c3ccccc3F)CC2)nc2c1c(=O)[nH]c(=O)n2C	-0.6%
Cc1ccc(Oc2ccc(NC(=O)c3ccco3)cc2)cc1	78.8% (active)
CCOc1ccc(C(=O)N2CCN(c3ccccc3)CC2)cc1OCC	-51.5%
Cc1cccc(N(Cc2nnc3n2CCCCC3)C(=O)Nc2ccccc2)c1	-21.7%
COc1ccc(CN(C2CCCC2)S(=O)(=O)c2ccc(-n3cnnn3)cc2)cc1OC	-39.1%
CCOC(=O)c1sc(NC(=O)CSc2nnc(-c3ccco3)n2CC)c(C(=O)OCC)c1C	31.5%
CC1(C)N=C(C(=O)c2ccccc2)N(O)C1(C)O (centres undefined)	-11.9%
O=S(=O)(Nc1cccc2cccnc12)c1ccc(S(=O)(=O)N2CCCC2)cc1	57.1% (active)
O=C(CSc1nnc(-c2ccco2)o1)NC1CC2CCC1C2 (centres undefined)	-3.3%
Clc1ccc(-n2nnnc2Sc2ncnc3sccc23)cc1	4.6%

SMILES	cytotoxicity
COc1ccc(CC(=O)NCc2ccccc2Cl)cc1S(=O)(=O)N1CCOCC1	1.1%
COc1ccc(OC)c(-c2nc(C)sc2CC(=O)O)c1	-6.4%
CC(=O)Nc1ccc(C(=O)CS(=O)(=O)c2ccc(C)cc2)cc1	-17.2%
CC(=O)C1=C(C)NC(SCC(=O)c2ccc(Cl)cc2)=C(C#N)C1c1ccco1 (centres undefined)	57.9% (active)
CC(C)CN(C#N)c1nc(N2CCOCC2)nc(N2CCOCC2)n1	6.3%
Cc1cc(C(=O)NCCN2CCN(c3cccc(Cl)c3)CC2)n(-c2ccccc2)n1	55.2% (active)
Cc1ccc(C)c(OCC(=O)Nc2ccc3c(c2)OCO3)c1	-6.1%
Nc1nc(Cl)nc2c1ncn2[C@@H]1O[C@H](CO)[C@@H](O)[C@H]1O	8.6%
O=C(C1CC1)N1CCc2cc(Br)cc(S(=O)(=O)NCCN3CCOCC3)c21	-14.7%
Cc1cc(Cl)c(S(=O)(=O)NCc2ccncc2)cc1OCC(N)=O	5.1%
CCOC(=O)c1c(-c2cccs2)csc1NC(=O)CN1CC(C)OC(C)C1 (centres undefined)	61.1% (active)
COC(=O)c1ccc(NS(=O)(=O)c2ccc(OC)cc2)cc1	2%
Cc1cc(=O)oc2cc(OCC(=O)N3CCc4ccccc4C3)ccc12	-25.1%
CCC(=O)Nc1nonc1-c1nc2ccccc2n1Cc1ccccc1	6.6%
O=C(Nc1ccc(-c2nc3ccccc3o2)cc1)C1CCCO1 (centres undefined)	2.5%
O=C(O)c1ccccc1-c1ccccc1C(=O)NCc1ccco1	0.7%
O=c1c(-c2ccccc2)coc2c(CN3CCCC3)c(O)ccc12	5.3%
CCn1ncc(C2=NOC(C(=O)NCCc3ccccc3)C2)c1C (centres undefined)	-13.2%
Cc1ccc(OCC(=O)N2CCN(C3=NS(=O)(=O)c4ccccc43)CC2)cc1	0.8%
CSc1nnc2c(n1)OC(C1CC=C(C)CC1)Nc1ccccc1-2 (centres undefined)	2.9%
